Results taken from article PMC5540273 (PLoS ONE, 2017).

Columns and labels:
Conditions in all cases: concentration: 1 μM, replicates: in singlicate; n = 1
[1] = tested on: T1, TRKC
T1 construct: gene NTRK3

[2] = tested on: TRPM6
[3] = tested on: TSSK1B
[4] = tested on: TSSK3
[5] = tested on: TTK
[6] = tested on: TXK
[7] = tested on: TYK2(JH1domain-catalytic)
[8] = tested on: TYK2(JH2domain-pseudokinase)
[9] = tested on: TYRO3
[10] = tested on: ULK1
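Note: KINOMEscan kinase panel screen.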

Compound | %Inh [1] [%] | %Inh [2] [%] | %Inh [3] [%] | %Inh [4] [%] | %Inh [5] [%] | %Inh [6] [%] | %Inh [7] [%] | %Inh [8] [%] | %Inh [9] [%] | %Inh [10] [%]
COc1ccc(Nc2nccc(N3CCC(NC(=O)Nc4ccc5c(c4)OCO5)C3)n2)cc1 (centres unmarked) [GSK1379745] | 51 | 0 | 0 | 31 | 0 | 3 | 45 | 15 | 0 | 9
CNc1nccc(-c2c(-c3ccc(F)cc3)ncn2CCCN2CCOCC2)n1 [SB-222516] | 38 | 0 | 12 | 12 | 0 | 9 | 18 | 16 | 17 | 13
C[C@H]1CC[C@@H](C(=O)Nc2ccccc2)CN1c1cc(-c2ccc3c(N)n[nH]c3c2)nc(N)n1 [GSK2283293] | 11 | 8 | 9 | 12 | 20 | 0 | 0 | 27 | 0 | 0
Fc1cccc(COc2ccc(Nc3ncnc4nn5ccccc5c34)cc2Cl)c1 [GW689066] | 28 | 0 | 0 | 17 | 10 | 3 | 29 | 24 | 0 | 1
CNc1nccc(-c2c(-c3ccc(F)cc3)ncn2C2CCN(C)CC2)n1 [SB-222903] | 0 | 0 | 0 | 0 | 23 | 0 | 0 | 0 | 0 | 0
COC(=O)c1c(-c2ccccc2)c2cc(Cl)ccc2c(=O)n1Cc1ccc(S(C)(=O)=O)cc1 | 17 | 0 | 0 | 0 | 7 | 0 | 0 | 2 | 0 | 0
CCC(CC)(CC)n1cnc2c(N)ncnc21 [SKF-97620] | 37 | 58 | 0 | 3 | 0 | 0 | 21 | 41 | 12 | 31
Nc1nc(-c2ccc3c(N)n[nH]c3c2)cc(N2CCC[C@@H](C(=O)Nc3ccccc3)C2)n1.O=C(O)C(F)(F)F.O=C(O)C(F)(F)F [GSK2288359] | 0 | 34 | 0 | 24 | 0 | 8 | 18 | 1 | 0 | 9
CCn1c(-c2ccncc2)nc2cnccc21 [SB-735216] | 36 | 22 | 8 | 0 | 0 | 21 | 0 | 0 | 26 | 17
COc1cc2c(Nc3cccc(NC(=O)c4ccccc4)c3)ncnc2cc1OCCCN1CCOCC1 [GSK223810] | 0 | 0 | 5 | 17 | 29 | 0 | 0 | 0 | 0 | 17
COc1ccc(-c2oc3ncnc(N)c3c2-c2ccc(OC)cc2)cc1 [SB-589132] | 71 | 0 | 19 | 22 | 31 | 11 | 53 | 98.9 | 0 | 9
Clc1ccc(-c2cc(-c3c[nH]nc3-c3ccccn3)ccn2)cc1 [GW681251] | 100 | 0 | 13 | 16 | 17 | 0 | 3 | 0 | 0 | 0
Cl.Fc1ccccc1COc1ccc(Nc2ncnc3ccc(-c4nnc(C(F)(F)F)o4)cc23)cc1Cl [GW424170] | 5 | 0 | 0 | 6 | 0 | 18 | 11 | 12 | 0 | 0
Fc1ccc(-c2ncn(CCCNCc3ccccc3)c2-c2ccncc2)cc1 | 19 | 12 | 20 | 20 | 0 | 0 | 44 | 0 | 0 | 0
COc1ccc(Nc2nccc(N3CCC(NC(=O)c4cccc(NC(C)=O)c4)C3)n2)cc1 (centres unmarked) [GSK1379732] | 43 | 0 | 14 | 11 | 8 | 5 | 36 | 30 | 0 | 0
O=C(c1ccc(-c2cc(-c3c[nH]nc3-c3ccccn3)ccn2)cc1)N1CCCC1 [GW792479] | 0 | 0 | 0 | 0 | 29 | 23 | 0 | 15 | 0 | 0
Fc1ccc(Nc2nccc(-c3c(-c4ccc(Cl)cc4)nn4ncccc34)n2)cc1F [GW829058] | 35 | 20 | 0 | 33 | 8 | 19 | 20 | 40 | 8 | 45
CSc1nn2c(=O)cc(N3CCOCC3)nc2n1Cc1cccc(Cl)c1Cl [GSK2347225] | 0 | 0 | 26 | 30 | 0 | 0 | 12 | 0 | 5 | 7
c1ccc(-c2ccc3c(-c4ccnc(Nc5ccc6c(c5)OCCO6)n4)cnn3n2)cc1 [GW818941] | 0 | 25 | 32 | 18 | 36 | 13 | 8 | 5 | 0 | 15
CC(=O)Nc1n[nH]c2ncc(-c3ccccc3)cc12 [SB-548492] | 51 | 0 | 0 | 0 | 43 | 9 | 12 | 81 | 0 | 3
N#Cc1ccc(Oc2ccc(Nc3ncnc4cc[nH]c34)cc2Cl)cc1 | 21 | 0 | 0 | 0 | 16 | 2 | 12 | 11 | 0 | 14

Compound | %Inh [1] [%] | %Inh [2] [%] | %Inh [3] [%] | %Inh [4] [%] | %Inh [5] [%] | %Inh [6] [%] | %Inh [7] [%] | %Inh [8] [%] | %Inh [9] [%] | %Inh [10] [%]
Cl.Cl.c1ccc(-c2cc3ccncc3cc2OC2CCNCC2)cc1 [GSK1122999] | 0 | 15 | 0 | 47 | 0 | 4 | 24 | 79 | 7 | 12
COc1ccc(NC(=O)c2ccc(-c3cc(-c4nnc(C)o4)ccc3C)cc2)cc1 [GW595885] | 20 | 0 | 12 | 44 | 11 | 0 | 12 | 22 | 3 | 6
Nc1nc(-c2ccccn2)c(-c2ccnc3ccccc23)s1 [GW548057] | 45 | 0 | 0 | 9 | 2 | 0 | 24 | 29 | 0 | 0
NC(=O)c1sc(-n2cnc3ccccc32)cc1OCc1ccccc1F [GSK1024306] | 16 | 0 | 0 | 20 | 12 | 0 | 13 | 28 | 0 | 0
CCCc1ccc(S(=O)(=O)NC2CCN(c3ccnc(Nc4ccc(OC)cc4)n3)C2)cc1 (centres unmarked) [GSK1379737] | 36 | 0 | 0 | 5 | 0 | 6 | 53 | 46 | 0 | 99.6
Fc1cccc(COc2ccc(Nc3ncnc4cc[nH]c34)cc2Cl)c1 | 0 | 0 | 0 | 0 | 4 | 0 | 19 | 28 | 19 | 24
O=C(Nc1ccccc1)Nc1ccc(Oc2ccc3nccn3n2)cc1 | 0 | 0 | 1 | 0 | 0 | 12 | 0 | 0 | 19 | 0
CC(C)(C)OC(=O)NC1CCCN(c2cc(-c3ccc4c(N)n[nH]c4c3)nc(N)n2)C1 (centres unmarked) [GSK2286096] | 0 | 39 | 0 | 96.5 | 0 | 0 | 66 | 0 | 0 | 1
CN1c2ccc(-c3ccc(C(=O)NCCO)cc3)cc2-c2[nH]ncc2S1(=O)=O | 0 | 2 | 0 | 0 | 10 | 0 | 51 | 89 | 25 | 0
OCCOCCn1ccc2ncnc(Nc3ccc(Oc4cccc(Cl)c4)c(Cl)c3)c21 | 0 | 0 | 0 | 0 | 0 | 0 | 0 | 0 | 0 | 0
FC(F)(F)c1ccc(-c2cc(-c3c[nH]nc3-c3ccccn3)ccn2)cc1 [GW599550] | 14 | 38 | 13 | 7 | 0 | 0 | 20 | 21 | 0 | 0
CS(=O)(=O)CCNCc1ccc(-c2ccc3ncnc(Nc4ccc(OCc5ccccc5)c(Cl)c4)c3c2)o1.Cl [GW574783] | 24 | 7 | 39 | 21 | 18 | 10 | 27 | 22 | 0 | 0
Nc1nc(-c2cccnc2)c(-c2ccnc3ccccc23)s1 [GW684083] | 25 | 14 | 0 | 9 | 0 | 0 | 41 | 62 | 0 | 5
CN1CCC(n2cnc(-c3ccc(F)cc3)c2-c2ccnc(NC3CCNCC3)n2)CC1 [SB-229482] | 9 | 0 | 0 | 43 | 0 | 0 | 25 | 34 | 0 | 0
O=C(CCO)NCCn1ccc2ncnc(Nc3ccc(Oc4cccc(C(F)(F)F)c4)c(Cl)c3)c21 | 0 | 0 | 0 | 2 | 0 | 0 | 0 | 0 | 0 | 0
CC(C)(C)c1ccc(-n2cnc3c(N)ncnc32)cc1 [SKF-97263] | 0 | 34 | 16 | 13 | 15 | 16 | 6 | 41 | 0 | 24
Cc1ccc(NC(=O)c2cccc(C#N)c2)cc1-c1ccc(C(=O)Nc2ccncc2)cc1 [GSK1398463] | 7 | 0 | 0 | 0 | 43 | 0 | 8 | 13 | 0 | 42
CC(C)N1CCC(n2cnc(-c3ccc(F)cc3)c2-c2ccnc(N)n2)CC1 [SB-223132] | 0 | 0 | 0 | 0 | 14 | 21 | 0 | 2 | 0 | 0
Cl.c1ccc(Cn2ccc3cc(Nc4ncnc5ccccc45)ccc32)cc1 [GW275568] | 0 | 32 | 0 | 13 | 9 | 14 | 0 | 0 | 0 | 1
COc1ccc(NC(=O)Nc2ccc(C)c(-c3ccc(C(=O)Nc4ccncc4)cc3)c2)cc1 [GSK1398475] | 0 | 0 | 10 | 0 | 0 | 0 | 0 | 5 | 0 | 0
